In PubChem BioAssay (NCI) one finds growth inhibition data, which are given here for 40 compounds.

The nature of test [1]: NCI Yeast Anticancer Drug Screen. Data for the rad50 strain (AID 155).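 Further: 0% = growth of vehicle-only cultures of the same strain.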 The conditions noted are these: S. cerevisiae rad50 strain growth inhibition; at 50.0 µM; active compounds read high. The method, boiled down: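 DNA repair mutant yeast, compound exposure, growth read-out; inhibition is taken relative to vehicle.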
The nature of test [2]: NCI Yeast Anticancer Drug Screen. Data for the mec2-1 strain (AID 157). The conditions noted are these: S. cerevisiae mec2-1 strain, at 50.0 µM, active compounds read high. The method, boiled down: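 Readout is yeast growth inhibition, normalised to vehicle-treated controls, in the mec2-1 strain exposed to compound.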
Test [3] in a line: NCI Yeast Anticancer Drug Screen. Data for the sgs1 mgt1 strain (AID 161).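 Further: 0% = growth of cultures given vehicle only.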 The note with it: S. cerevisiae sgs1 mgt1 strain, at 50.0 µM, active compounds read high. The method, boiled down: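 Growth of a repair-deficient yeast mutant was monitored after compound treatment and expressed as inhibition relative to vehicle-treated cultures.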
Test [4] in a line: NCI Yeast Anticancer Drug Screen. Data for the cln2 rad14 strain (AID 165).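 Further: 0% = growth equal to vehicle treated cultures.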 The note with it: S. cerevisiae cln2 rad14 strain, at 50.0 µM, active compounds read high. The procedure, abridged:
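Relative to vehicle controls, growth inhibition of compound-treated cln2 rad14 yeast was recorded.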

Test [5] is described as follows: NCI Yeast Anticancer Drug Screen. Data for the bub3 strain (AID 167). The conditions noted are these: S. cerevisiae bub3 mutant strain, at 50.0 µM, active compounds read high. The method, boiled down: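 In this screen, a yeast mutant lacking normal mitotic checkpoint function is challenged with compound. Relative growth versus vehicle gives the inhibition value.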
Test [6] can be described thus: NCI Yeast Anticancer Drug Screen. Data for the mlh1 rad18 strain (AID 175). The note with it: S. cerevisiae mlh1 rad18 strain growth inhibition; at 50.0 µM; active compounds read high. The procedure, abridged:
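Test agents were incubated with a yeast strain of defined genotype (DNA damage repair defect). Inhibition of growth was derived by comparison with vehicle-exposed cultures.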

SMILES strings stand for the structures. Compounds without any hit were thinned out: in the full panel of roughly 79,000, 15% have a hit. Unmarked numbers belong to inactive results. Active and inactive are the calls of the source. No stated cut-off is given here; in the data, active means growth inhibition above about 70%; inactive means the rest.

Turning to `Cc1cc(-c2ccc(N=Nc3c(C)nn(-c4ccc(S(=O)(=O)O)cc4)c3O)c(C)c2)ccc1N=Nc1ccc(O)c(C(=O)O)c1`, the growth inhibition was 26% in test [1]; 12.4% in test [2]; 26.2% in test [3]; 20.9% in test [4]; 18.6% in test [5]; 21% in test [6].

Regarding `Cc1ccc(-c2c(N)nc(NC#N)nc2CCC(=O)Nc2ccccc2[N+](=O)[O-])cc1`, the growth inhibition in test [1] was 1.9%; in test [2] it was 1.35%; in test [3] it was -14.6%; in test [4], 5.5%; in test [5], 3.7%; in test [6], 5.4%.

As to `CCCCCCCCCCO`, the growth inhibition was -1.6% in test [1]; 4.6% in test [2]; -5.15% in test [3]; 5.45% in test [4]; 3.2% in test [5]; -1.6% in test [6].

Regarding `Nc1c2ccccc2nc2ccc3c(=O)cc(-c4ccccc4)oc3c12`, the growth inhibition is 20.6% in test [1]; 18.9% in test [2]; -12.1% in test [3]; 22.1% in test [4]; 11.1% in test [5]; -73% in test [6].

As for `CSc1ccc(NC(=O)Nc2cc(C(C)C)ccc2C)cc1`, the growth inhibition in test [1] is 0.6%; in test [2] it was 38.4%; in test [3], 13.9%; in test [4], -18%; in test [5], 43.2%; in test [6], 28.2%.

Consider `O=C(O)C1CSC(c2ccccc2O)N1` (stereo not given), for which the growth inhibition in test [1] was -17.6%; in test [2], -2.75%; in test [3] it was -4.6%; in test [4] it was -26.9%; in test [5] it was 5.4%; in test [6], -8.75%.

In the case of `Cc1ccc(C2(C)CC[C@@H]3C[C@@]32C)c(O)c1` (stereo not given in full), the growth inhibition was 91.2% (active) in test [1]; 93.8% (active) in test [2]; 93.5% (active) in test [3]; 92.2% (active) in test [4]; 92.7% (active) in test [5]; 91.8% (active) in test [6].

`Cc1ccnc(N(C)CCN2CCCCC2)c1`: the growth inhibition in test [1] is 2.75%; in test [2], 8.15%; in test [3], 7.3%; in test [4], -34.5%; in test [5], 12.4%; in test [6] it was -20.8%.

With `CCCCCCCCCCCCCCCCCC1=NCC(C)O1` (stereo not given), the growth inhibition in test [1] was 4.6%; in test [2], -14%; in test [3] it was -0.35%; in test [4] it was 19.6%; in test [5], 13.3%; in test [6], -10.1%.

`Cc1cc(N=Nc2ccc(N(C)C)cc2)ccn1`: the growth inhibition was 21.6% in test [1]; 7.2% in test [2]; 6.1% in test [3]; -52.8% in test [4]; 13.7% in test [5]; 0.9% in test [6].

Take `CCOCCOC(=O)CCCCCCCCC(=O)OCCOCC`: the growth inhibition in test [1] was 9.7%; in test [2], 11.9%; in test [3] it was 12.6%; in test [4], 37.9%; in test [5] it was 25.6%; in test [6], 25.9%.

With `C[Si](C)(C)c1ccc(-c2ccccc2)cc1`, the growth inhibition is 20.1% in test [1]; -8.65% in test [2]; 2.25% in test [3]; -61.7% in test [4]; 22.5% in test [5]; -18.4% in test [6].

With `Cc1nc(-c2ccccc2)nc2c1nc(Cc1ccc(Cl)cc1)n2Nc1ccccc1`, the growth inhibition is 1.7% in test [1]; -0.3% in test [2]; 1.6% in test [3]; -5.75% in test [4]; -1.45% in test [5]; 40.5% in test [6].

In the case of `CC(=O)[C@H]1C[C@@H](CC(=O)O)C1(C)C`, the growth inhibition in test [1] is -0.55%; in test [2] it was -11.8%; in test [3], -10.6%; in test [4] it was -6%; in test [5] it was -3.25%; in test [6] it was -3.15%.

Consider `OCCN(Cc1ccccn1)Cc1ccccn1`, for which the growth inhibition in test [1] is 14%; in test [2] it was -3.7%; in test [3] it was 36.2%; in test [4] it was 11.2%; in test [5] it was 8.4%; in test [6] it was 9%.

Turning to `CCCCC(O)(c1ccccc1)c1ccccc1CN(C)C` (stereo not given), the growth inhibition was 1.7% in test [1]; -3% in test [2]; -0.65% in test [3]; 6.15% in test [4]; -2.05% in test [5]; -4.8% in test [6].

For the compound `[Cl][Sm]([Cl])[Cl]`, the growth inhibition in test [1] was 17.9%; in test [2], -9.7%; in test [3], 8.65%; in test [4] it was 8.6%; in test [5] it was 27.6%; in test [6], 9.6%.

With `CC(C)(C)c1ccc2c(c1)CNCCNCCNCc1cc(C(C)(C)C)ccc1OCC1(CO2)COc2ccc(C(C)(C)C)cc2CNCCNCCNCc2cc(C(C)(C)C)ccc2OC1`, the growth inhibition in test [1] was 91% (active); in test [2] it was 93% (active); in test [3], 92% (active); in test [4], 91.2% (active); in test [5], 92.2% (active); in test [6], 89.8% (active).

Take `Cc1nc(Cl)nc2c1C(=O)Nc1ccccc1N2`: the growth inhibition in test [1] is 27.2%; in test [2] it was 14.4%; in test [3] it was 0%; in test [4], 2.95%; in test [5] it was 28.1%; in test [6], 15.9%.

With `COc1ccc(C(=Cc2cc(OC(C)=O)c3ccccc3c2OC(C)=O)c2ccc(OC)cc2)cc1`, the growth inhibition in test [1] was 13.1%; in test [2], -8.8%; in test [3], -8%; in test [4], -15.9%; in test [5] it was 3.7%; in test [6], -0.5%.

For the compound `COP(=O)(CC(=O)C1OC(C)(C)OC1C(O)COCc1ccccc1)OC` (stereo not given), the growth inhibition was -21.3% in test [1]; 22.9% in test [2]; 22.9% in test [3]; 14.3% in test [4]; 14.6% in test [5]; 5.85% in test [6].

For `CCCCC/C(C)=N\NC(N)=S`, the growth inhibition in test [1] is 15.6%; in test [2] it was -6.15%; in test [3], -15.9%; in test [4], 1.85%; in test [5] it was 19.8%; in test [6], -2.5%.

Regarding `CCc1nc2cc(F)ccc2[nH]c1=O`, the growth inhibition in test [1] was 17.3%; in test [2], 24.2%; in test [3], 28.9%; in test [4] it was 21.4%; in test [5], 40.9%; in test [6] it was -7.55%.

For `COc1ccc(CCn2cnn3c(=O)c4ccccc4nc3c2=O)cc1OC`, the growth inhibition in test [1] is -24%; in test [2] it was -29.9%; in test [3] it was -9.1%; in test [4], -0.8%; in test [5], -17.4%; in test [6], -20.9%.

Consider `O=C1CS(=O)(=O)c2ccccc21`, for which the growth inhibition in test [1] was -11.4%; in test [2] it was 1.5%; in test [3], 1.5%; in test [4], -13.3%; in test [5], -8.8%; in test [6] it was 22.2%.

Consider `CC1CCC(OC(=O)Cc2ccccc2)CC1` (stereo not given), for which the growth inhibition in test [1] was 26.7%; in test [2], 18%; in test [3], 9.55%; in test [4], -15.1%; in test [5], 18.5%; in test [6], 24.6%.

On to `CCCCCCCCCO`, for which the growth inhibition in test [1] is 13.7%; in test [2], -4.8%; in test [3] it was 19.9%; in test [4], 11.3%; in test [5] it was 12.8%; in test [6], 19.3%.

Turning to `Cn1nc2ccc3nccc(NCCNCCO)c3c2n1`, the growth inhibition in test [1] is -3.65%; in test [2], -8.8%; in test [3] it was -4.65%; in test [4] it was 7.4%; in test [5], -4.8%; in test [6] it was -9.65%.

Consider `N#Cc1ccc(/C=C/C(=O)c2ccccc2)cc1`, for which the growth inhibition in test [1] was 13.4%; in test [2] it was -20.1%; in test [3], 5.8%; in test [4], 6.8%; in test [5], 13.9%; in test [6], 9.05%.

On to `c1ccc2[nH]cnc2c1`, for which the growth inhibition was 7.85% in test [1]; -1.55% in test [2]; 0.65% in test [3]; -4.4% in test [4]; 8.7% in test [5]; -46.8% in test [6].

As for `N=C(N=C(N)N)N1CCOCC1`, the growth inhibition is 8.95% in test [1]; 20.1% in test [2]; 9.75% in test [3]; 32.7% in test [4]; 30.1% in test [5]; -0.55% in test [6].

Turning to `OCCN1CCN(C2=Nc3cccnc3Nc3cscc32)CC1`, the growth inhibition was -41.2% in test [1]; -1.15% in test [2]; -22.6% in test [3]; -9.75% in test [4]; -5.05% in test [5]; -8.75% in test [6].

`C=C1C(=O)OC2C=C(C)C3C(OC(=O)c4ccccc4)CC(C)(O)C3CC12` (stereo not given): the growth inhibition was 1.4% in test [1]; -41.4% in test [2]; 3.05% in test [3]; 16.6% in test [4]; -2.75% in test [5]; 0.45% in test [6].

Regarding `COc1ccc(C(=O)c2ccc(C(=O)O)cc2)c(OC)c1`, the growth inhibition in test [1] was -5.4%; in test [2] it was -17.5%; in test [3] it was -14.6%; in test [4], -48.6%; in test [5], 5.95%; in test [6], -27.6%.

For the compound `OC(CCl)(CCl)CCl`, the growth inhibition was 9.5% in test [1]; -11.9% in test [2]; -9.7% in test [3]; -16.5% in test [4]; -2.05% in test [5]; 18.8% in test [6].

For the compound `Oc1ccc(O)c(-c2ccccc2)c1`, the growth inhibition in test [1] was 61.5%; in test [2], 36.2%; in test [3], 53.2%; in test [4] it was 51%; in test [5], 33.6%; in test [6], 44%.

For the compound `CC(=O)Nc1ccc(OC(C)=O)cc1`, the growth inhibition was 14.4% in test [1]; -0.85% in test [2]; 3.55% in test [3]; 20.5% in test [4]; 2.7% in test [5]; 24.4% in test [6].

Consider `CCCCCCCOCC(=O)OC`, for which the growth inhibition in test [1] is 3.6%; in test [2], -0.7%; in test [3], 2%; in test [4], -21.2%; in test [5], 10.2%; in test [6] it was 1.45%.

Regarding `O=COCCCc1ccccc1`, the growth inhibition was 15.8% in test [1]; -1.85% in test [2]; 11.8% in test [3]; -5.2% in test [4]; 3.15% in test [5]; -23.7% in test [6].

For `O=c1[nH]cnc2sc3c(c12)CCC3`, the growth inhibition in test [1] was 30.6%; in test [2], 6.9%; in test [3], 14.2%; in test [4] it was 13.4%; in test [5] it was 3.1%; in test [6], 1.55%.
